One assay concerns the target CT47A1. As to the kind of experiment: pooled miR-30 sensor sort-seq; sequence = guide strand. Particulars: shRNA.
In turn, TCACCTTGTTTTCTGCATCCTT showed a sensor-assay potency score (higher = more potent) of 0.106.
Same read-out and setting: with TGCATCCTTCTCTTTTTCTTGT the figure was -0.624; with TTCTTCACCTTGTTTTCTGCAT, -0.231.
Still for that read-out and setting: next, TTTAGTGACTTCCTCTGGGGCC: -0.087; TTGTTCTTTCTCTTCCTCGCCT: 0.277; TCTGCGTCTGGTTCCTCTGTGG: -0.289.
As to TTCTCTATGAGGATGTGGTCGT, the sensor-assay potency score (higher = more potent) was determined as 0.0532.
As for TTGTTTTCTGCATCCTTCTCTT, the sensor-assay potency score (higher = more potent) was -0.0876.
Still for that read-out and setting: next, TATCTGAGTCCTCCTCGGCGCT: -1.49.

The target of another assay is CTBP2. Described as above. The settings on record: shRNA.
TTCGTTGAGATTGCAGTGCAAG: the sensor-assay potency score (higher = more potent) was -1.27.
Still for that read-out and setting: with AATCGCTGTCTCTTGACTTTGT the figure was 0.0201; with TTGCAGTGCAAGGAGACGCAGT, -0.883.
Still for that read-out and setting: next, TTGCTTGCTGGTCTATTACTGA: -0.788; TCGCTGTCTCTTGACTTTGTGC: -1.38.
The same measure, in the same setting: next, TACCTTCACAAATTCTGTCCAA: -0.0172.
ACAAATTCTGTCCAATCGCTGT: the sensor-assay potency score (higher = more potent) was -0.83.
Same read-out and setting: with TATCCGCACGATCACTCTCAGG the figure was -1.62; with TTTCCTGCGTCGACTGCGCGTC, -0.459; with TTGTGAGTCACTGGGATGCCTC, -1.08.
On the same count and under the same terms, with TTATGTTCGTTGAGATTGCAGT the figure was -0.485; with TGCTGGTCTATTACTGACCAAG, -1.63.
Same read-out and setting: next, TTGCTGGTCTATTACTGACCAA: -0.982.
Take TTCTGTCCAATCGCTGTCTCTT: the sensor-assay potency score (higher = more potent) is -0.623.
For the sequence TAAAATATGACGCTGAATCCAA, the sensor-assay potency score (higher = more potent) is -0.138.
Same read-out and setting: next, TTGAGATTGCAGTGCAAGGAGA: -0.597; AATTTCTTAAGCTTTCTGGGAT: 0.0586.
On the same count and under the same terms, next, TTCGTTTAGAACCTTCTCGTGG: -0.189; TTCGGGGCATCTTTCAACGGAC: -0.791.
On the same count and under the same terms, with TAAGGCTTTCTCGTCCACCAGG the figure was -0.686; with TAGAGTCCGCTGTCTCTTCCAC, -0.12; with TCGTTTAGAACCTTCTCGTGGA, 0.661.
In the case of TATGGTAAAGTCATTGATGAGG, the sensor-assay potency score (higher = more potent) is -1.17.

For a further assay, the target named is CTCFL. Described as above. The settings on record: shRNA.
On to TTTGGGGACATTTTCGCCGTGT, for which the sensor-assay potency score (higher = more potent) was -0.126.
TTTAGAAGTTGCTTCTGTCGGA displayed a sensor-assay potency score (higher = more potent) of 0.605.
The same measure, in the same setting: with TTGAATTTGAAACTGTGAGAAC the figure was -1.1.
For TAAAGGTGAACCTTGCTCCTAT, the sensor-assay potency score (higher = more potent) turned out to be 0.214.
The same measure, in the same setting: next, TTATTTTCTAGTCTAATCTAGT: -0.371; TATCCTGCAACTCCACAGCTTC: -1.14.
Take TTTCTTTGAAATATCCAGCTAC: the sensor-assay potency score (higher = more potent) is 0.55.
On the same count and under the same terms, next, TTGAGGAGCATTTCACACCTTA: 0.0619.

Source of the values: the OligoGym collection.
Further: reference of the scale not given here.
